Our source for the outcome and AC50 values is PubChem BioAssay (EPA / NIEHS).

Structures are written as SMILES. “And” between values parts separate entries of the source, which are not always exact repeats. Identical values can stand only once. Records with an inconclusive call do not appear. Some compounds were tested as several samples or in several runs, with calls that do not always agree. The source made the active and inactive calls. Rule for the calls: active = hit-call score of the fitted dose curve at least 0.9, where 1 is the maximum; inconclusive = response in the unintended direction; inactive = score below 0.9.

This assay has as its system turtle Estrogen Receptor (ERa), gene 101933533. The assay can be described thus: ATG_trERa_XSP2: Attagene TRANS-FACTORIAL Multi-Species (XSP2) HepG2 Assay for turtle Estrogen Receptor (ERa) (AID 2283812).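 Note: actives raise reporter signal above DMSO so AC50 reflects agonist activity.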 As to the method: ATG_XSP2_multi-species_TRANS is a cell-based, multiplexed assay created by modifying the existing Attagene TRANS-FACTORIAL system to include a panel of nuclear receptors from some or all the following species: human (Homo sapiens), mouse (Mus musculus), frog (Xenopus laevis), zebrafish (Danio rerio), chicken (Gallus gallus), and turtle (Chrysemys picta). The ECOTOX-FACTORIAL format uses HepG2, a human liver cell line, with measurements taken at 24 hours after chemical dosing in a 24-well plate. Xsp2 included 3 nM 6-alpha-fluorotestosterone and 1.5 nM norgestrel to stimulate the androgen receptor.ATG_trERa_XSP2 is one of 29 assay components measured or calculated from the ATG_XSP2_multi-species_TRANS assay. It is designed to make measurements of mRNA induction, a form of inducible reporter, as detected with fluorescence intensity signals by Reverse transcription polymerase chain reaction (RT-PCR) and Capillary electrophoresis technology.The assay endpoint ATG_trERa_XSP2 was analyzed in the positive analysis fitting direction relative to DMSO as the negative control and baseline of activity. Using a type of inducible reporter, measures of mRNA for gain-of-signal activity can be used to understand the reporter gene at the transcription factor-level as they relate to the gene ER. Furthermore, this assay endpoint can be referred to as a primary readout, because this assay has produced multiple assay endpoints where this one serves a reporter gene function. To generalize the intended target to other relatable targets, this assay endpoint is annotated to the nuclear receptor intended target family, where the subfamily is steroidal.
Human liver HepG2 cells are transiently transfected with multiple reporter transcription units (MRTUs) in 6-well plates using FuGene 6 reagent (Roche; 3 ml FuGene/1 mg DNA). The MRTU constructs are regulated by a cis-regulating element (promoter). […] A major difference between the CIS and TRANS system is that in CIS activities of endogenous TFs are measured, whereas the TRANS assay evaluates changes in activities of exogenous, chimeric NR-Gal4 proteins. […] At the end of 24 hour incubation, total RNA was isolated using TriZol reagent (Invitrogen). The isolated RNA is then reverse-transcribed using oligo(dT) primer and Mo-MLV reverse transcriptase (Invitrogen) with DNAse I (Ambion) treatment for 30 min. The one-tenth of the produced cDNA was amplified by PCR using Taq DNA polymerase (Invitrogen) and two reporter sequence-specific primers. The PCR products were fluorescently labeled by primer extension with 6-arboxyfluorescein (6-FAM) 5'-labeled reporter sequence-specific primer (2 min at 95 C, 20 s at 68 C and 10 min at 72 C) and these products were digested with 5U of HpaI (New England Biolabs) for 2h at 37 C. The fragments were purified using Qiaquick PCR columns (Qiagen), analyzed on an ABI 3130xL genetic analyzer (Applied Biosystems) with peak positions identified by using a set of X-rhodamine (ROX)-labeled MapMarker1000 molecular weight standards (BioVentures). The raw capillary electrophoresis data was processed using Attagraph software (Attagene).
Broadly, the AC50 is the midpoint of the concentration-response curve, whichever way the signal moves. For the compound `CC12CC1(C)C(=O)N(c1cc(Cl)cc(Cl)c1)C2=O` (stereo unspecified), the compound was called inactive and the concentration at half-maximal activity (AC50) was 100 µM (active).
For `Clc1ccc(C2(Cn3cncn3)CC(Br)CO2)c(Cl)c1` (stereo unspecified), in that order: “inactive” and 19.8 µM (active).
For `C[C@H]1CCCC(=O)CCC/C=C/c2cc(O)cc(O)c2C(=O)O1`, the AC50 is 7 nM (active) and 1.7 nM (active).
On the same count and under the same terms, next, `O=S(=O)(c1ccc(Cl)cc1)c1ccc(Cl)cc1`: 14.4 µM (active) and 15.9 µM (active).
Turning to `CC(C)(C)c1cc(O)ccc1O`, the AC50 is 15.3 µM (active).
On to `CC(=O)C=C(C)C`, for which the compound was called inactive.
On to `CC1(C)CCC(Cc2ccc(Cl)cc2)C1(O)Cn1cncn1` (stereo unspecified), for which the AC50 was 5.11 µM (active).
With `CC(C)C1CCC(Cc2ccc(Cl)cc2)C1(O)Cn1cncn1` (stereo unspecified), the outcome was inactive.
In the case of `Oc1ccc(-c2ccccc2)cc1`, the AC50 was 1.44 µM (active) and 925 nM (active).
`O=C1C2(Cl)C3(Cl)C4(Cl)C(Cl)(Cl)C5(Cl)C3(Cl)C1(Cl)C5(Cl)C24Cl` (stereo unspecified): the AC50 is 0.514 µM (active).
The same measure, in the same setting: as for `CC(C)(C)CC(C)(C)c1ccc(O)cc1`, the figure is 5.79 µM (active).
Same read-out and setting: as for `C[C@]12CC[C@H](O)CC1=CC[C@@H]1[C@@H]2CC[C@]2(C)C(=O)CC[C@@H]12`, the figure is 2.22 µM (active) and 1.09 µM (active); as for `COP(=O)(OC)O/C(=C\Cl)c1cc(Cl)c(Cl)cc1Cl`, 3.18 µM (active).
For the compound `C[C@]12CCC(=O)C[C@@H]1CC[C@@H]1[C@@H]2CC[C@]2(C)[C@@H](O)CC[C@@H]12`, the compound was called inactive.
